According to PubChem BioAssay (Tox21):
Results filed as inconclusive are left out. Active and inactive are the calls of the source. Unless noted, calls follow the shape of the dose curve; as a rule, active = well fitted curve in the direction sought with a large enough effect in the repeat runs; inconclusive = weak or mixed curves; inactive = no such curve, though single readings can be large; an effect the other way counts as inactive or inconclusive.

What was measured:
[1] = qHTS assay to identify small molecule antagonists of the vitamin D receptor (VDR) signaling pathway - cell viability counter screen (AID 743225); also: % is scaled to controls: 0 for no effect and ±100 for the full control effect; nearly all actives have a fitted effect of over 50% in size
Procedure, shortened: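 Read-out: CellTiter-Glo luminescence measured 30 min after reagent addition at room temperature. Cells were VDR-bla HEK 293T exposed 16 h at 37C, 5% CO2, to compound with 3 nM final calcitriol agonist.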

[2] = qHTS assay to identify small molecule agonists of the NFkB signaling pathway - cell viability counter screen (AID 1159515; calls by dose curve; also: series mostly up to about 61 µM; % is scaled to controls: 0 for no effect and ±100 for the full control effect; nearly all actives have a fitted effect of over 55% in size)
Procedure, shortened: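 NFkB-bla ME-180 cells, 2,000/well, were plated overnight at 37 C, 5% CO2, then exposed to compounds in DMSO for 5 hr. After the bla FRET read, CellTiter-Glo was added to the same wells; luminescence was read after 30 min at room temperature.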

[3] = qHTS assay to identify small molecule agonists of the endoplasmic reticulum stress response signaling pathway (AID 1159516; active = well fitted activation curve with a large enough effect in the signal ratio in the repeat runs, not every such curve was filed as active; the % refers to the signal ratio; also: % is scaled to controls: 0 for no effect and ±100 for the full control effect)
Procedure, shortened: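 CellSensor ESRE-bla HeLa cells, carrying a beta-lactamase reporter driven by the ER stress response element, were plated overnight and exposed to compounds for 5 hr at 37 C. Reporter activity was read as FRET substrate fluorescence after 2 hr at room temperature.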

[4] = qHTS assay to identify small molecule agonists of the endoplasmic reticulum stress response signaling pathway - cell viability counter screen (AID 1159517; calls by dose curve; also: series mostly up to about 61 µM; % is scaled to controls: 0 for no effect and ±100 for the full control effect; nearly all actives have a fitted effect of over 50% in size)
Procedure, shortened: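 CellTiter-Glo was added to wells already read for beta-lactamase FRET, and luminescence was recorded 30 min later. Cells: ESRE-bla HeLa, 1,500 per well, compound exposure 5 hr at 37 C.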

[5] = qHTS assay to identify small molecule antagonists of the retinoid-related orphan receptor gamma (ROR-gamma) signaling pathway - cell viability counter screen (AID 1159520); also: nearly all actives have a fitted effect of over 50% in size; also: potency is read from the fitted curve at half-maximal effect
Procedure, shortened: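 Tet-on ROR gamma CHO cells (1,000/well) were plated 4 hr, given compounds in DMSO for 2 hr at 37 C, then induced with 1 uM final doxycycline for 16 hr. Viability was read as ATP by CellTiter-Glo luminescence after 30 min.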

[6] = biological target: Nuclear receptor ROR-gamma (Homo sapiens) (UniProt P51449); experiment: qHTS assay to identify small molecule antagonists of the retinoid-related orphan receptor gamma (ROR-gamma) signaling pathway (AID 1159521; also: nearly all actives have a fitted effect of over 50% in size; also: potency is read from the fitted curve at half-maximal effect)
Procedure, shortened: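 CHO Tet-on RORγ, RORE-luc reporter. Cpd 2 h pre-incubation, then dox hyclate 1 uM final, 16 h, 37 C/5% CO2. ONE-Glo luminescence; decrease = antagonist.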

[7] = biological target: Retinoic acid receptor RXR-alpha (Homo sapiens) (UniProt P19793); experiment: qHTS assay to identify small molecule agonists of the RXR signaling pathway (AID 1159527; calls by dose curve; also: % is scaled to controls: 0 for no effect and ±100 for the full control effect; nearly all actives have a fitted effect of over 35% in size)
Chain of Retinoic acid receptor RXR-alpha (Homo sapiens) (P19793 whole entry, looked up): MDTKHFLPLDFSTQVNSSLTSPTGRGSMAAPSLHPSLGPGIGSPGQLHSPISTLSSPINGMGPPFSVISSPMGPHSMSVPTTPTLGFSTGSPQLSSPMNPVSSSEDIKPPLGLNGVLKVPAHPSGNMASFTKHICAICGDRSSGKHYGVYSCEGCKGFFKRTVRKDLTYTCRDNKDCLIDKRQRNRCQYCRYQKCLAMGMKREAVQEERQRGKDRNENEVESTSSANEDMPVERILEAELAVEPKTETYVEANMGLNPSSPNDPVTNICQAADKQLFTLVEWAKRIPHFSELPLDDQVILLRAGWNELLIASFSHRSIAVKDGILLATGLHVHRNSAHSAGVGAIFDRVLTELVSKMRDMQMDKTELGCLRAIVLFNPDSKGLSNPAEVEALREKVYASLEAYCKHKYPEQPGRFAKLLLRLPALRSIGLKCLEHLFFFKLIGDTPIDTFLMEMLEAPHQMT
Procedure, shortened: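 Read-out: beta-lactamase FRET ratio (405 nm excitation, 460 and 530 nm emission) after 2 hr substrate loading at room temperature. Cells were RXR-alpha-UAS-bla HEK 293T treated with compounds for 16 hr in 2% charcoal-stripped FBS medium.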

[8] = qHTS assay to identify small molecule agonists of the RXR signaling pathway - cell viability counter screen (AID 1159529)
Procedure, shortened: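 HEK 293T RXRa-bla cells, 2% CS-FBS; 5 h settle; cpd 16 h 37 C, 5% CO2; CellTiter-Glo 30 min RT, luminescence. Tetraoctyl ammonium bromide as positive control.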

[9] = qHTS assay to identify small molecule antagonists of the retinoid acid receptor (RAR) signaling pathway - cell viability counter screen (AID 1159551); also: nearly all actives have a fitted effect of over 35% in size; also: potency is read from the fitted curve at half-maximal effect
Procedure, shortened: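 C3RL4 cells were seeded overnight at 37 C, then treated with compounds plus 1 uM (final) retinol for 6 h at 37 C. Viability was read as ATP by CellTiter-Glo luminescence after 30 min at room temperature.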

[10] = qHTS assay to identify small molecule antagonists of the retinoic acid receptor (RAR) signaling pathway (AID 1159552)
Procedure, shortened: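 Cells of the C3RL4 line were seeded, incubated overnight, then dosed with compounds in DMSO followed immediately by retinol (1 uM final). Six hours later luciferase detection reagent went in; signal was measured after 30 min at RT.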

[11] = qHTS assay to identify small molecule agonists of the vitamin D receptor (VDR) signaling pathway - cell viability counter screen (AID 743224)
Procedure, shortened: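 VDR-bla cells were preincubated 4 h at 37C/5% CO2, then exposed to compounds for 16 h. After the 2 h room-temperature bla FRET read, CellTiter-Glo was added to the same wells and luminescence read after 30 min.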

[12] = qHTS assay to identify small molecule agonists of the AP-1 signaling pathway (AID 1159526; calls by dose curve; also: % is scaled to controls: 0 for no effect and ±100 for the full control effect)
[13] = qHTS assay to identify small molecule agonists of the retinoic acid receptor (RAR) signaling pathway (AID 1159553); also: potency is read from the fitted curve at half-maximal effect
Procedure, shortened: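 C3RL4 cells carrying a RARE luciferase reporter were plated overnight at 37 C, then exposed to compounds in DMSO for 6 hr at 37 C and 5% CO2. Luminescence was read 30 min after luciferase reagent addition at room temperature.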

[14] = qHTS assay to identify small molecule antagonists of the estrogen related receptor (ERR) signaling pathway - cell viability counter screen (AID 1224818);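 also: series mostly up to about 46 µM; viability measured after 17.5 h of compound exposure; % is scaled to controls: 0 for no effect and ±100 for the full control effect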
Procedure, shortened: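 ERR reporter cells plated 6 h at 37 C/5% CO2, then compounds in DMSO pin-transferred and incubated 17.5 h at 37 C. Viability read as CellTiter-Fluor fluorescence after 30 min at 37 C.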

[15] = qHTS assay to identify small molecule antagonists of the estrogen related receptor (ERR) signaling pathway (AID 1224819)
Procedure, shortened: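 ERR reporter cells were plated at 2,000 cells/well and left 6 h at 37 C/5% CO2 before pin-tool transfer of compounds in DMSO. After 18 h at 37 C, One-Glo was added and luminescence was read 30 min later at room temperature.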

[16] = qHTS assay to identify small molecule agonists of the estrogen related receptor (ERR) signaling pathway (AID 1224820); also: % is scaled to controls: 0 for no effect and ±100 for the full control effect
Procedure, shortened: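 ERR reporter cell line (from NTP), 2,000 cells/well, incubated 6 h before compound addition, then 18 h at 37 C. Luminescence measured 30 min after One-Glo reagent at room temperature.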

[17] = test system: estrogen-related receptor alpha (ERRalpha) with PGC-1alpha coactivator, human; experiment: qHTS assay to identify small molecule antagonists of the estrogen related receptor signaling pathway with the pleiotropic PPARgamma coactivator (PGC) (AID 1224821; calls by dose curve)
Procedure, shortened: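 PGC/ERR reporter cell line, plated 6 h before compound addition, then exposed 18 h at 37 °C. Luciferase activity read by luminescence 30 min after One-Glo addition; decrease indicates antagonism.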

[18] = qHTS assay to identify small molecule antagonists of the estrogen related receptor signaling pathway with the pleiotropic PPARgamma coactivator (PGC) cell viability counter screen (AID 1224822)
Procedure, shortened: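 PGC/ERR cells were seeded at 2,000 cells/well, rested 6 h at 37 C/5% CO2, then given compounds in DMSO by pin tool and incubated 17.5 h at 37 C. Viability came from CellTiter-Fluor fluorescence after 30 min.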

[19] = qHTS assay to identify small molecule agonists of the estrogen related receptor signaling pathway with the pleiotropic PPARgamma coactivator (PGC) (AID 1224823); also: % is scaled to controls: 0 for no effect and ±100 for the full control effect
Procedure, shortened: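 PGC/ERR reporter cells seeded 6 h, then exposed to compounds (23 nL in DMSO) for 18 h at 37 C. One-Glo luciferase luminescence read after 30 min at room temperature.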

[20] = qHTS assay to identify small molecule agonists of the AP-1 signaling pathway - cell viability counter screen (AID 1159525; calls by dose curve; also: nearly all actives have a fitted effect of over 55% in size)
Procedure, shortened: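 ME-180 AP-1-bla, 2500 cells/well, Opti-MEM + 0.5% dialyzed FBS; overnight 37 °C; cpd 15-pt titration, 5 h 37 °C; CellTiter-Glo 30 min RT; luminescence read; normalised to TOAB and DMSO controls.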

CCC(Cl)CCC(Cl)C(Cl)CC(Cl)C(Cl)C(Cl)CCl (stereo not drawn)
inactive: Potency [1] | Potency [2] | Potency [3] | Potency [4] | Potency [5] | Potency [6] | Potency [7] | Potency [8] | Potency [9] | Potency [10]

c1ccc(CNCCNCc2ccccc2)cc1
inactive: Potency [11] | Potency [1] | Potency [2] | Potency [3] | Potency [4] | Potency [5] | Potency [6] | Potency [12] | Potency [8] | Potency [9] | Potency [10] | Potency [13]

CCOC(=O)C(O)c1ccccc1 (stereo not drawn)
inactive: Potency [11] | Potency [1] | Potency [2] | Potency [3] | Potency [4] | Potency [5] | Potency [6] | Potency [12] | Potency [7] | Potency [9] | Potency [10] | Potency [13]

O=C(OCCc1ccccc1)c1ccccc1
inactive: Potency [11] | Potency [1] | Potency [2] | Potency [3] | Potency [4] | Potency [5] | Potency [6] | Potency [8] | Potency [9] | Potency [10]
active: Potency [13] 0.386 µM

O=C1CCCCCCCCCCCC(=O)OCCO1
inactive: Potency [11] | Potency [2] | Potency [3] | Potency [4] | Potency [5] | Potency [6] | Potency [9]

NC(N)=NCCC[C@H](N)C(=O)O
inactive: activity change, negative = cytotoxicity [11] -0.114% [at 5.95 µM] | viability change, negative = cytotoxic [1] -1.77% [at 6.95 µM] | activity, negative = cytotoxic [2] 7.11% [at 6.95 µM] | activation [3] 0.874% [at 6.95 µM] | activity change, negative = cytotoxicity [4] -7.79% [at 6.95 µM] | activity, negative = cytotoxicity [5] 0.0529% [at 8.39 µM] | activity change, negative = inhibition [6] -5.21% [at 8.39 µM] | activation [12] 2.4% [at 6.97 µM] | activation [7] 7.8% [at 6.98 µM] | activity change, negative = cytotoxicity [8] 6.89% [at 6.97 µM] | activity change, negative = cytotoxicity [9] -0.0145% [at 8.39 µM] | activity, negative = inhibition [10] 5.45% [at 8.39 µM] | activation [13] 0.0873% [at 8.36 µM] | outcome [14] | Potency [15] | outcome [16] | Potency [17] | outcome [18] | outcome [19]

COc1cc2nc(N(C)CCCNC(=O)C3CCCO3)nc(N)c2cc1OC (stereo not drawn)
inactive: Potency [11] | Potency [1] | Potency [2] | Potency [3] | Potency [4] | Potency [5] | Potency [20] | Potency [12] | Potency [7] | Potency [8] | Potency [9] | Potency [10] | Potency [13] | outcome [14] | Potency [15] | outcome [16] | Potency [17] | outcome [18] | outcome [19]

COCCCN1CCC(NC(=O)c2cc(Cl)c(N)c3c2OCC3)CC1
inactive: Potency [11] | Potency [1] | Potency [2] | Potency [3] | Potency [4] | Potency [5] | Potency [20] | Potency [12] | Potency [7] | Potency [8] | Potency [9] | Potency [10] | Potency [13]

CC(C)Nc1ccc(NC(C)C)c2c1C(=O)c1ccccc1C2=O
inactive: Potency [11] | Potency [1] | Potency [2] | Potency [3] | Potency [4] | Potency [20] | Potency [13]
active: Potency [5] 28.4 µM | Potency [6] 25.3 µM | Potency [9] 25.3 µM
